Source: PubChem BioAssay
This is one part of a sample in which hits are shown more often than they occur.
Shiga inhibitor – blocks Shiga toxin action in Vero cells; 290,000 tested, 9.2% active; AID 2315; Vero cells, Shiga toxin protein synthesis inhibition reporter; inhibition, % at 38.7 µM; in the data active = inhibition mostly above about 28%, no sharp cut-off; inactive = mostly below about 43%; also: 0% is about no effect
Sm TGR block – inhibitors of Schistosoma mansoni thioredoxin glutathione reductase. Q962Y6. Potency, µM (doses to about 114 µM), without a hit: at the top dose activity change, negative = inhibition, actives largely listed as inhibitors. purified TGR, DTNB reduction, TNB absorbance 405 nm. 360,000 tested, 3% active; also: potency is read from the fitted curve at half-maximal effect; % is scaled to controls: 0 for no effect and ±100 for the full control effect; nearly all actives have a fitted effect of over 60% in size
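First, TGR (20 nM dispensed) and NADPH were mixed with compound. Second, a 15 min room-temperature incubation followed. Third, further NADPH and then DTNB were added to start the reaction. Finally, TNB absorbance was monitored kinetically.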
TbPYK inhibitor – T. brucei pyruvate kinase inhibition | Potency, µM (highest dose often 76.8 µM), for inactives: at the top dose activity, negative = inhibition, usual class: inhibitors | TbPYK enzyme, Kinase-Glo Plus ATP luminescence, 45 min | Q57TT1 | 410,000 tested, 0.12% active; also: potency is read from the fitted curve at half-maximal effect; % is scaled to controls: 0 for no effect and ±100 for the full control effect; nearly all actives have a fitted effect of over 50% in size
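Enzyme and substrate buffer are dispensed first and compound is pin-transferred. ADP at 130 uM final then starts the reaction, which runs 45 min at room temperature. Detection reagent is added for 10 min before luminescence is imaged.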
CHX counter – counter-screen hit for Shiga toxin inhibitors, cycloheximide. 300,000 tested, 12% active. max response, %. cell reporter, cycloheximide protein synthesis inhibition counterscreen. AID 2314; in the data active = max response mostly above about 13%, no sharp cut-off; inactive = mostly below about 14%; also: read at 38.3 µM for the half of the compounds with a filed dose; 0% is about no effect
LmPK inh – inhibitors of Leishmania mexicana pyruvate kinase | Q27686 | purified LmPK, Kinase-Glo ATP luminescence, 1 h | Potency, µM (doses to about 57.5 µM), for the others: at the highest dose activity change, negative = inhibition, actives largely listed as inhibitors | 290,000 tested, 0.37% active; also: potency is read from the fitted curve at half-maximal effect; % is scaled to controls: 0 for no effect and ±100 for the full control effect
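Kinase-Glo luminescence read after 1 h RT reaction of 0.1 nM LmPK with 0.5 mM PEP and 0.1 mM ADP. Activity scaled between uninhibited and enzyme-free controls.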
FBPA Giardia inh – inhibitors of Giardia lamblia fructose-1,6-bisphosphate aldolase; A8B2U2; purified Giardia FBPA; Potency, µM (top dose mostly 59.6 µM), without a hit: at the highest dose activity, negative = inhibition, most hits filed as inhibitors; 290,000 tested, 0.71% active; also: potency is read from the fitted curve at half-maximal effect; % is scaled to controls: 0 for no effect and ±100 for the full control effect; nearly all actives have a fitted effect of over 55% in size
Target sequence (A8B2U2 whole entry, looked up): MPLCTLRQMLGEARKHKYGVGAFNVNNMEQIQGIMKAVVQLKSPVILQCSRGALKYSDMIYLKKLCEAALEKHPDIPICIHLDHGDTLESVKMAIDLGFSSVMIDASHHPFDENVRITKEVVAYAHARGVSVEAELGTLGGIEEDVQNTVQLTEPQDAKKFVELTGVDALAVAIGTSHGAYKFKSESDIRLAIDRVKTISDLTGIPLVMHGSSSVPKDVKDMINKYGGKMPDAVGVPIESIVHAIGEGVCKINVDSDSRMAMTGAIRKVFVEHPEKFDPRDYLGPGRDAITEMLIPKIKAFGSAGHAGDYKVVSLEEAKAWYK
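40 nM FBPA preincubated 10 min at RT with compound (up to 57.5 uM final), then substrate plus GAPDH/TPI/NAD/arsenate coupling and diaphorase/resazurin added. Fluorescence read after 20 min at RT, 525/598 nm.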
An asterisk follows results filed as active; [ ] = dose if it differs, or a comment. Unless noted, calls follow the shape of the dose curve; as a rule, active = well fitted curve in the direction sought with a large enough effect; inconclusive = small, poorly fitted or top-dose-only effect, or another doubt; inactive = no such curve, though single readings can be large; an effect the other way counts as inactive or inconclusive.

`COc1ccccc1CNC(=O)COc1ccc2c(c1)CCC2` gave Shiga inhibitor 12, Sm TGR block 0%, TbPYK inhibitor 7%, CHX counter 10, LmPK inh -1% and FBPA Giardia inh -14%.
Screening O=C(Nc1cccc(C(=O)N2CCOCC2)c1)C1CC1 returned TbPYK inhibitor -1%.
`CCOC(=O)C(Cc1c[nH]c2ccccc12)NC(=O)COc1ccc(Cl)c(C)c1` (stereo not drawn) gave Sm TGR block -1% and TbPYK inhibitor 0%.
`Cc1oc(-c2ccc(Cl)cc2)nc1CN1CCCC(C(=O)NCc2ccccc2)C1` (stereo not drawn) gave Sm TGR block 0% and TbPYK inhibitor -3%.
`O=C(COc1ccccc1Cl)NC(=O)NC1CCCC1` gave Shiga inhibitor 26, Sm TGR block -2%[11.4 µM], TbPYK inhibitor 0%, CHX counter 26*, LmPK inh 1% and FBPA Giardia inh 3%.
`O=S(=O)(c1cccs1)N1CN(Cc2ccco2)c2nc3ccccc3nc21` gave Shiga inhibitor 40*, Sm TGR block inconclusive, TbPYK inhibitor -3%, CHX counter 31*, LmPK inh 7% and FBPA Giardia inh inconclusive.
CC(C)NC(=O)N1CCC2(CC1)CCN(S(C)(=O)=O)CC2 was read as TbPYK inhibitor -4% and FBPA Giardia inh 3%.
Screening O=C(/C=C/c1ccc(Cl)cc1)Nc1nccs1 returned Shiga inhibitor 70*, Sm TGR block -10%, TbPYK inhibitor 1%, CHX counter 54*, LmPK inh -8% and FBPA Giardia inh -8%.
`Nc1c(-c2nc(-c3ccc4c(c3)OCO4)cs2)c2ccccn2c1C(=O)c1ccccc1` gave Sm TGR block -5% and TbPYK inhibitor 1%.
Screening O=C(Nc1ccc(Br)cc1F)c1cc(S(=O)(=O)NC2CCCCC2)ccc1F returned Sm TGR block 6% and TbPYK inhibitor -1%[15.4 µM].
O=C(c1cc(-c2cccs2)nc2ccccc12)N1CCN(S(=O)(=O)c2ccccc2)CC1 was read as Shiga inhibitor 2, Sm TGR block 2%, TbPYK inhibitor -7%, CHX counter -1, LmPK inh -2% and FBPA Giardia inh -2%.
Screening Cc1cc(Cl)n2c(nc3cc(F)c(F)cc32)c1C#N returned Shiga inhibitor -27, Sm TGR block 1.1µM*, TbPYK inhibitor -3%, CHX counter -4, LmPK inh 3% and FBPA Giardia inh 0%.
For Cc1ccc(C(=O)N(Nc2nc3ccccc3s2)C(=O)c2ccc(C)cc2)cc1 the results were Shiga inhibitor 18, Sm TGR block -7%, TbPYK inhibitor -2%, CHX counter 10*, LmPK inh 0% and FBPA Giardia inh 12%.
`COc1ccc(N2C(=O)CC(Sc3nnnn3-c3ccc(F)cc3)C2=O)cc1` (stereo not drawn) gave Shiga inhibitor 36, TbPYK inhibitor -28%, CHX counter 17, LmPK inh 1% and FBPA Giardia inh 2%.
`Cc1cc2oc(=O)cc(CSc3nnc(-c4cccs4)o3)c2cc1C(C)C` gave Shiga inhibitor 4, Sm TGR block -13%, TbPYK inhibitor -3%, CHX counter 11*, LmPK inh 0% and FBPA Giardia inh -1%.
For COC(=O)c1ccc(CN2CCN(Cc3ccc(C(=O)OC)o3)CC2)o1 the results were Shiga inhibitor 16, Sm TGR block 35µM*, TbPYK inhibitor -9%, CHX counter -4, LmPK inh 2% and FBPA Giardia inh 2%.
COc1cccc(N2CCN(C(=O)c3oc4ccccc4c3NC(=O)Cc3ccc(OC)c(OC)c3)CC2)c1 was read as Shiga inhibitor -2, Sm TGR block -11%, TbPYK inhibitor -3%, CHX counter -9 and LmPK inh -8%.
Screening CC(=O)N1CCN(c2ccc(NC(=O)c3ccccc3Cl)cc2)CC1 returned Shiga inhibitor 3, Sm TGR block -18%, TbPYK inhibitor 0%, CHX counter -1, LmPK inh -2% and FBPA Giardia inh 1%.
`CO[C@@H]1COC(=O)C/C=C\[C@@H](C)[C@@H]2C=C[C@H](O)[C@@H](COC(=O)CCC[C@H]1C)O2` gave FBPA Giardia inh -1%[12.9 µM].
For COC(=O)CCCc1nc2ccccc2s1 the results were Shiga inhibitor 33*, Sm TGR block -20%, TbPYK inhibitor 0%, CHX counter 25, LmPK inh -6% and FBPA Giardia inh 1%.
`COc1cccc(CNS(=O)(=O)c2c(C(=O)N3CCCCCC3)c(C)n(C)c2C)c1` gave Shiga inhibitor 1, Sm TGR block -6%, TbPYK inhibitor -21%, CHX counter -1, LmPK inh 5% and FBPA Giardia inh 14%.
For Cc1oc(-c2ccccc2F)nc1CS(=O)CC(=O)NC1CCCCC1 (stereo not drawn) the results were Shiga inhibitor 5, Sm TGR block 32µM*, TbPYK inhibitor 0%, CHX counter -2, LmPK inh -1% and FBPA Giardia inh 11%.
Screening O=C(CSc1ncn(-c2ccccc2)n1)Nc1nc2c(s1)CCCC2 returned Shiga inhibitor 23, Sm TGR block -7%, TbPYK inhibitor -10%, CHX counter 11, LmPK inh 11% and FBPA Giardia inh -7%.
For c1ccc(C2Nc3ccccc3-c3nc4ccccc4n32)nc1 (stereo not drawn) the results were Shiga inhibitor -11, Sm TGR block 2%, TbPYK inhibitor -7%, CHX counter -4, LmPK inh 7% and FBPA Giardia inh -9%.
For COc1ccccc1CN1CCN(Cc2nc(-c3ccccc3)no2)CC1 the results were Shiga inhibitor 99*, Sm TGR block 7%, TbPYK inhibitor -9%, CHX counter 35*, LmPK inh 4% and FBPA Giardia inh -8%.
COc1ccc(C(=O)NC2CCCCCC2)cc1S(=O)(=O)Nc1ccc(Br)cc1 was read as Shiga inhibitor 56*, Sm TGR block -13%, TbPYK inhibitor -4%, CHX counter 18*, LmPK inh -3% and FBPA Giardia inh -2%.
O=C(NCc1ccc(Cl)cc1)C(=O)Nc1nccs1 was read as Shiga inhibitor -15, Sm TGR block -12%, TbPYK inhibitor -4%, CHX counter 1, LmPK inh 4% and FBPA Giardia inh 0%.
Screening Cc1ccccc1N1C(=O)C2ON(c3ccccc3)C(c3ccco3)C2C1=O (stereo not drawn) returned Shiga inhibitor -2, Sm TGR block 50µM*, TbPYK inhibitor -2%, CHX counter -1, LmPK inh 5% and FBPA Giardia inh -13%.
Screening c1ccc(Nc2nc(-c3ccncc3)cs2)cc1 returned Shiga inhibitor 47*, Sm TGR block -2%, TbPYK inhibitor -6%, CHX counter 60*, LmPK inh 0% and FBPA Giardia inh -4%.
Screening CCOc1ccc(C(=O)CCC(=O)Nc2cccc(S(=O)(=O)N3CCCCC3)c2)cc1 returned Sm TGR block 1% and TbPYK inhibitor 5%.
O=C(OCc1c(-c2ccccc2)ncc2ccccc12)c1cccc(Br)c1 was read as Sm TGR block 1% and TbPYK inhibitor -11%.
